According to PubChem BioAssay AID1159580 (chemical genetic matrix, 2015):
“And” between values parts separate entries of the source, which are not always exact repeats. Equal values may be shown once. In all, about 5,500 compounds went through this assay and about 2,000 (36%) were called active. Inconclusive results (about 18%) are left out. Cut-off read from the data, not from the text of the source: active = normalized growth mostly below about 0.91 (no sharp cut-off); inconclusive = no clear call, values can overlap the other calls; inactive = mostly above about 0.92. This is one part of the list.

Experiment: chemical genetic growth profiling, strain panel (AID 1159580);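 note: tested at 20 µM; growth read once vehicle control cultures reached saturation at 30 °C; 1 = growth at the plate median or of vehicle wells; lower values mean less growth of the strain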
Conditions: S. cerevisiae deletion strains, growth OD

Measured: normalized growth

CN(C)CC[C@H](c1ccc(Cl)cc1)c1ccccn1
inactive: locus YAL013W, strain DEP1, stronger effect = lower value 0.997 | locus YAL021C, strain ccr4, stronger effect = lower value 0.99 | locus YAL026C, strain drs2, stronger effect = lower value 1.01 | locus YAL030W, strain snc1, stronger effect = lower value 1 | locus YBL061C, strain skt5, stronger effect = lower value 1.01 | locus YBR009C, strain hhf1, stronger effect = lower value 1.01 | locus YBR021W, strain FUR4, stronger effect = lower value 0.995 | locus YBR023C, strain chs3, stronger effect = lower value 0.996 | locus YBR171W, strain sec66, stronger effect = lower value 0.998 | locus YBR229C, strain ROT2, stronger effect = lower value 1 | locus YBR231C, strain swc5, stronger effect = lower value 0.989 | locus YBR279W, strain paf1, stronger effect = lower value 1.01 | locus YCL011C, strain gbp2, stronger effect = lower value 0.993 | locus YCL016C, strain dcc1, stronger effect = lower value 1.02 | locus YCL029C, strain bik1, stronger effect = lower value 1 | locus YCL061C, strain MRC1, stronger effect = lower value 1 | locus YCL069W, strain vba3, stronger effect = lower value 1 | locus YCR088W, strain abp1, stronger effect = lower value 0.989 | locus YDL005C, strain med2, stronger effect = lower value 0.992 | locus YDL035C, strain GPR1, stronger effect = lower value 1.02 | locus YDL040C, strain nat1, stronger effect = lower value 1.01 | locus YDL074C, strain BRE1, stronger effect = lower value 1.01 | locus YDL101C, strain DUN1, stronger effect = lower value 0.998 | locus YDL134C, strain PPH21, stronger effect = lower value 0.996 | locus YDL185W, strain tfp1, stronger effect = lower value 0.985 | locus YDL192W, strain arf1, stronger effect = lower value 1 | locus YDR001C, strain nth1, stronger effect = lower value 0.999 | locus YDR069C, strain doa4, stronger effect = lower value 1.01 | locus YDR101C, strain arx1, stronger effect = lower value 0.998 | locus YDR137W, strain rgp1, stronger effect = lower value 1.03 | locus YDR150W, strain NUM1, stronger effect = lower value 1.01 | locus YDR159W, strain sac3, stronger effect = lower value 1 | locus YDR162C, strain NBP2, stronger effect = lower value 1.01 | locus YDR195W, strain ref2 1.01 | locus YDR297W, strain sur2, stronger effect = lower value 1.01 | locus YDR318W, strain mcm21, stronger effect = lower value 0.985 | locus YDR334W, strain swr1, stronger effect = lower value 1 | locus YDR335W, strain msn5, stronger effect = lower value 1 | locus YDR388W, stronger effect = lower value 0.991 | locus YDR392W, strain spt3, stronger effect = lower value 1.01 | locus YDR502C, strain sam2, stronger effect = lower value 1.01 | locus YEL003W, strain gim4, stronger effect = lower value 1.01 | locus YEL037C, strain rad23, stronger effect = lower value 0.992 | locus YEL061C, strain CIN8 (second series), stronger effect = lower value 1 | locus YEL061C, strain CIN8, stronger effect = lower value 1 | locus YER015W, strain faa2, stronger effect = lower value 1.01 | locus YER016W, strain bim1, stronger effect = lower value 0.99 | locus YER110C, stronger effect = lower value 0.98 | locus YER111C, strain swi4, stronger effect = lower value 0.994 | locus YER155C, strain BEM2 (second series), stronger effect = lower value 1.01 | locus YER155C, strain BEM2, stronger effect = lower value 1 | locus YER167W, strain BCK2, stronger effect = lower value 1.01 | locus YFR010W, strain ubp6, stronger effect = lower value 0.991 | locus YGL078C, strain dbp3, stronger effect = lower value 1 | locus YGL086W, strain mad1, stronger effect = lower value 1.01 | locus YGL167C, strain pmr1, stronger effect = lower value 0.985 | locus YGL173C, strain kem1, stronger effect = lower value 0.998 | locus YGL227W, strain vid30, stronger effect = lower value 1.01 | locus YGL240W, strain doc1, stronger effect = lower value 1.01 | locus YGL248W, strain PDE1, stronger effect = lower value 0.997 | locus YGL253W, strain hxk2, stronger effect = lower value 1.01 | locus YGR078C, strain PAC10, stronger effect = lower value 1.01 | locus YGR135W, strain pre9, stronger effect = lower value 1 | locus YGR229C, strain SMI1, stronger effect = lower value 1.01 | locus YGR252W, strain gcn5, stronger effect = lower value 0.959 | locus YHR013C, strain ard1, stronger effect = lower value 1.01 | locus YHR027C, strain rpn1, stronger effect = lower value 0.998 | locus YHR030C, strain SLT2, stronger effect = lower value 1 and 0.993 | locus YHR079C, strain IRE1 (second series), stronger effect = lower value 0.993 | locus YHR079C, strain IRE1, stronger effect = lower value 1 | locus YHR094C, strain hxt1, stronger effect = lower value 0.99 | locus YHR129C, strain ARP1, stronger effect = lower value 0.999 | locus YHR142W, strain chs7, stronger effect = lower value 1.02 | locus YHR200W, strain rpn10, stronger effect = lower value 0.992 | locus YIL066C, strain RNR3, stronger effect = lower value 1.01 | locus YIL073C, strain SPO22, stronger effect = lower value 0.992 | locus YIL125W, strain kgd1, stronger effect = lower value 0.999 | locus YIR030C, strain dcg1, stronger effect = lower value 0.991 | locus YJL092W, strain hpr5, stronger effect = lower value 1.01 | locus YJL095W, strain BCK1 (second series), stronger effect = lower value 0.997 | locus YJL095W, strain BCK1, stronger effect = lower value 1 | locus YJL115W, strain asf1, stronger effect = lower value 1.01 | locus YJL129C, strain trk1, stronger effect = lower value 1.01 | locus YJL134W, strain LCB3, stronger effect = lower value 1.01 | locus YJL154C, strain vps35, stronger effect = lower value 1.01 | locus YJL164C, strain tpk1, stronger effect = lower value 0.992 | locus YJL166W, strain qcr8, stronger effect = lower value 0.985 | locus YJL168C, strain set2, stronger effect = lower value 0.993 | locus YJL187C, strain SWE1 (second series), stronger effect = lower value 1.01 | locus YJL187C, strain SWE1, stronger effect = lower value 1.01 | locus YJR043C, strain POL32, stronger effect = lower value 0.984 | locus YJR066W, strain TOR1, stronger effect = lower value 0.993
